Measurements published in the supplement of paper PMC9262897, “Low-cost anti-mycobacterial drug discovery using engineered E. coli” (Nature Communications, 2022).
Structures can show the parent of a compound that is named as a salt. ± gives the standard deviation of the averaged measurements.

system: E. coli TESEC Alr+ wild-type control; assay: growth (OD600 after 10 h); higher = more growth (less inhibition); conditions: compound 0.1 mM; raw OD600 reference: median of DMSO wells 0.49, cell-free background 0.052
Method: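 TESEC Mtb Alr E. coli (ΔaraC ΔtolC ΔentC Δalr ΔdadX, arabinose-inducible Mtb Alr) or the Alr+ wild-type control strain, grown in defined M9-fructose medium without D-alanine in 96-well plates with Prestwick library compounds at 0.1 mM and 1% DMSO. Low Alr induction is 0.1 µM arabinose and high induction is 10 mM arabinose.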

**Q.** Which growth does the source give for `CN1CCN(C(=O)OC2c3nccnc3C(=O)N2c2ccc(Cl)cn2)CC1` (stereo not given) [Zopiclone] here?
**A.** Its growth is 0.454 ± 0.011.

**Q.** Which growth does the source give for `CCn1cc(C(=O)O)c(=O)c2cc3c(cc21)OCO3` [Oxolinic acid] here?
**A.** The growth was 0.0605 ± 0.0014.

**Q.** Which growth does the source give for `CCC1(C)CC(=O)NC(=O)C1` [Bemegride] here?
**A.** Its growth is 0.467 ± 0.024.

**Q.** `CN1[C@@H]2C[C@@H](OC(=O)[C@H](CO)c3ccccc3)C[C@H]1[C@@H]1O[C@@H]12` [Scopolamine hydrochloride] was tested. Which growth did it give?
**A.** The growth was 0.469 ± 0.026.

**Q.** How did the growth turn out when `COc1cc([C@@H]2c3cc4c(cc3[C@H](O)[C@H]3COC(=O)[C@H]23)OCO4)cc(OC)c1OC` [Podophyllotoxin] was run?
**A.** The growth was 0.545 ± 0.085.

**Q.** With `Oc1ccc2c3c1O[C@H]1[C@@H](O)CC[C@@]4(O)[C@@H](C2)N(CC2CCC2)CC[C@]314` [Nalbuphine hydrochloride] as the compound, how does the growth read?
**A.** The growth was 0.515 ± 0.011.

**Q.** How did the growth turn out when `CC[C@@H](CO)NC(=O)[C@@H]1C=C2c3cccc4[nH]cc(c34)C[C@H]2N(C)C1` [Methylergometrine maleate] was run?
**A.** The growth was 0.523 ± 0.018.

**Q.** How did the growth turn out when `COc1ccc(Cc2nccc3cc(OC)c(OC)cc23)cc1OC` [Papaverine hydrochloride] was run?
**A.** Its growth is 0.579 ± 0.04.

**Q.** `CC(CCc1ccccc1)NC(C)C(O)c1ccc(O)cc1` (stereo not given) [Nylidrin] was tested. Which growth did it give?
**A.** Its growth is 0.491 ± 0.052.

**Q.** For `CC(Cc1ccccc1)NCCC(c1ccccc1)c1ccccc1` (stereo not given) [Prenylamine lactate], which growth is on record?
**A.** The growth was 0.0478 ± 0.00061.

**Q.** Which growth does the source give for `COc1ccc(C(CN(C)C)C2(O)CCCCC2)cc1` (stereo not given) [Venlafaxine] here?
**A.** Its growth is 0.438 ± 0.018.

**Q.** How did the growth turn out when `CC(C)(C)NCC(O)c1cc(Cl)c(N)c(Cl)c1` (stereo not given) [Clenbuterol hydrochloride] was run?
**A.** The growth was 0.605 ± 0.12.

**Q.** `CC(C)c1c(CN(C)C(C)Cc2ccccc2)n(C)n(-c2ccccc2)c1=O` (stereo not given) [Famprofazone] was tested. Which growth did it give?
**A.** Its growth is 0.443 ± 0.019.

**Q.** `COc1ccc(CN2CCNCC2)c(OC)c1OC` [Trimetazidine dihydrochloride] was tested. Which growth did it give?
**A.** Its growth is 0.584 ± 0.012.

**Q.** `NCC(O)c1ccc(O)cc1` (racemic) [(+,-)-Octopamine hydrochloride] was tested. Which growth did it give?
**A.** The growth was 0.584 ± 0.08.

**Q.** Which growth does the source give for `C[C@]12CC[C@@H]3c4ccc(OC(=O)N(CCCl)CCCl)cc4CC[C@H]3[C@@H]1CC[C@@H]2O` [Estramustine] here?
**A.** The growth was 0.399 ± 0.008.

**Q.** `CCC1(CC)C(=O)C=CNC1=O` [Pyrithyldione] was tested. Which growth did it give?
**A.** The growth was 0.458 ± 0.024.

**Q.** `CN1[C@@H]2CC[C@H]1C[C@@H](OC1c3ccccc3CCc3ccccc31)C2` [Deptropine citrate] was tested. Which growth did it give?
**A.** The growth was 0.04883 ± 0.00038.

**Q.** With `C=CCC1(CC(C)C)C(=O)NC(=O)NC1=O` [Butalbital] as the compound, how does the growth read?
**A.** Its growth is 0.516 ± 0.029.

**Q.** `CN[C@@H]1[C@@H](O)[C@@H](O[C@@H]2[C@@H](O)[C@H](O[C@H]3O[C@H](CN)CC[C@H]3N)[C@@H](N)C[C@H]2N)OC[C@]1(C)O.CN[C@@H]1[C@@H](O)[C@@H](O[C@@H]2[C@@H](O)[C@H](O[C@H]3O[C@H]([C@@H](C)N)CC[C@H]3N)[C@@H](N)C[C@H]2N)OC[C@]1(C)O.CN[C@@H]1[C@@H](O)[C@@H](O[C@@H]2[C@@H](O)[C@H](O[C@H]3O[C@H]([C@@H](C)NC)CC[C@H]3N)[C@@H](N)C[C@H]2N)OC[C@]1(C)O` [Gentamicine sulfate] was tested. Which growth did it give?
**A.** The growth was 0.0643 ± 0.0096.

**Q.** For `O=C(CCCN1CCC2(CC1)C(=O)NCN2c1ccccc1)c1ccc(F)cc1` [Spiperone], which growth is on record?
**A.** The growth was 0.509 ± 0.042.

**Q.** For `CC[C@@H](C(N)=O)N1CCCC1=O` [Levetiracetam], which growth is on record?
**A.** Its growth is 0.453 ± 0.03.

**Q.** With `C[N+]1([O-])[C@@H]2C[C@@H](OC(=O)[C@H](CO)c3ccccc3)C[C@H]1[C@@H]1O[C@@H]12` (stereo not given in full) [Scopolamin-N-oxide hydrobromide] as the compound, how does the growth read?
**A.** Its growth is 0.472 ± 0.045.

**Q.** Which growth does the source give for `Cc1cc(C(C#N)c2ccc(Cl)cc2)c(Cl)cc1NC(=O)c1cc(I)cc(I)c1O` (stereo not given) [Closantel] here?
**A.** The growth was 0.128 ± 0.012.

**Q.** How did the growth turn out when `C[C@]12CCC(=O)C=C1CC[C@@H]1[C@@H]2C(=O)C[C@]2(C)C(=O)CC[C@@H]12` [Adrenosterone] was run?
**A.** Its growth is 0.533 ± 0.083.

**Q.** How did the growth turn out when `COc1ccc(C(=O)N2CCCC2=O)cc1` [Aniracetam] was run?
**A.** Its growth is 0.467 ± 0.054.

**Q.** Which growth does the source give for `C[C@]12CCC(=O)C(O)=C1CC[C@@H]1[C@@H]2CC[C@]2(C)C(=O)CC[C@@H]12` [Formestane] here?
**A.** Its growth is 0.392 ± 0.026.

**Q.** `CCCC(C)(COC(N)=O)COC(=O)NC(C)C` (stereo not given) [Carisoprodol] was tested. Which growth did it give?
**A.** The growth was 0.594 ± 0.082.

**Q.** With `CC(=O)O[C@H]1C[C@@H]2CC[C@@H]3[C@H](CC[C@@]4(C)[C@H]3C[C@H]([N+]3(C)CCCCC3)[C@@H]4OC(C)=O)[C@@]2(C)C[C@@H]1[N+]1(C)CCCCC1` [Pancuronium bromide] as the compound, how does the growth read?
**A.** The growth was 0.506 ± 0.021.

**Q.** How did the growth turn out when `C=CC[C@]1(O)CC[C@H]2[C@@H]3CCC4=CC(=O)CCC4=C3C=C[C@@]21C` [Altrenogest] was run?
**A.** Its growth is 0.293 ± 0.0069.

**Q.** For `CC(=O)O[C@H]1C[C@H](O[C@H]2[C@@H](O)C[C@H](O[C@H]3[C@@H](O)C[C@H](O[C@H]4CC[C@@]5(C)[C@H](CC[C@@H]6[C@@H]5C[C@@H](O)[C@]5(C)[C@@H](C7=CC(=O)OC7)CC[C@]65O)C4)O[C@@H]3C)O[C@@H]2C)O[C@H](C)[C@H]1O[C@@H]1O[C@H](CO)[C@@H](O)[C@H](O)[C@H]1O` [Lanatoside C], which growth is on record?
**A.** The growth was 0.528 ± 0.096.

**Q.** `C[C@]12COC(=O)C[C@@H]1CC[C@@H]1[C@@H]2CC[C@@]2(C)[C@H]1CC[C@]2(C)O` [Oxandrolone] was tested. Which growth did it give?
**A.** The growth was 0.435 ± 0.042.

**Q.** How did the growth turn out when `CC(=O)OCC(=O)[C@H]1CC[C@H]2[C@@H]3CC[C@H]4C[C@H](O)CC[C@]4(C)[C@H]3C(=O)C[C@]12C` [Alfadolone acetate] was run?
**A.** The growth was 0.474 ± 0.013.

**Q.** How did the growth turn out when `O=c1[nH]c2ccccc2n1C1CCN(CCCC(c2ccc(F)cc2)c2ccc(F)cc2)CC1` [Pimozide] was run?
**A.** Its growth is 0.52 ± 0.043.

**Q.** `CCNCC(O)c1cccc(O)c1` (stereo not given) [Etilefrine hydrochloride] was tested. Which growth did it give?
**A.** Its growth is 0.446 ± 0.011.

**Q.** With `NC(=O)C[S+]([O-])C(c1ccccc1)c1ccccc1` (stereo not given) [Modafinil] as the compound, how does the growth read?
**A.** The growth was 0.634 ± 0.016.

**Q.** For `O=P1(N(CCCl)CCCl)NCCCO1` (stereo not given) [Cyclophosphamide], which growth is on record?
**A.** The growth was 0.57 ± 0.069.

**Q.** Which growth does the source give for `CN1[C@@H]2CC[C@H]1C[C@@H](OC(=O)C(CO)c1ccccc1)C2` (stereo not given in full) [Atropine sulfate monohydrate] here?
**A.** Its growth is 0.418 ± 0.017.

**Q.** With `CCOC(=O)c1cncn1[C@H](C)c1ccccc1` [Etomidate] as the compound, how does the growth read?
**A.** The growth was 0.397 ± 0.013.

**Q.** For `CC(C)C[C@H]1C(=O)N2CCC[C@H]2[C@]2(O)O[C@](NC(=O)[C@@H]3C=C4c5cccc6[nH]c(Br)c(c56)C[C@H]4N(C)C3)(C(C)C)C(=O)N12` [Bromocryptine mesylate], which growth is on record?
**A.** The growth was 0.511 ± 0.046.
